“And” between values parts separate entries of the source, which are not always exact repeats. Equal entries are not always repeated. Records with an inconclusive call do not appear. For part of these data: Measured potencies and affinities stand elsewhere. The source made the active and inactive calls. Unless noted, how the calls were made is not given here.
Columns and labels:
[1] = target: 6-phosphogluconate dehydrogenase, decarboxylating (Homo sapiens) (UniProt P52209); assay: inhibition of human phosphogluconate dehydrogenase – biochemical, recombinant enzyme, NADPH absorbance, primary screen (AID 1159550;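 active means at least 20% inhibition of 6-phosphogluconate dehydrogenase activity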); conditions: recombinant 6PGD, NADPH absorbance 341 nm; at 10 µM; stronger effect = higher value
[2] = EMT-state selective cytotoxicity in co-culture – imaging, PC-3E GFP, TEM4-18 mCherry, primary screen (AID 1345086;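 active means compounds killing one labelled cell type while sparing the other, by normalised counts and ratio limits, not self-fluorescent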;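 on all read-outs here: cells exposed to compound for 72 h before imaging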;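 on red/green cell ratio (normalised): normalised mesenchymal count divided by normalised epithelial count so high means epithelial killing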); conditions: PC-3E GFP / TEM4-18 mCherry co-culture, imaging cell counts, at 1 µM; for red/green cell ratio (normalised): actives lie on both sides
[3] = system: Aerobactin synthetase IucA (Klebsiella pneumoniae hvKP1); assay: IucA enzyme inhibition, primary screen, biochemical, Spectrum library (AID 1346200); conditions: malachite green pyrophosphate, A620, at 8 µM, stronger effect = lower value;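 further: 100% = wells without compound and 0% = wells lacking enzyme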
[4] = target: Mitogen-activated protein kinase 7 (Homo sapiens) (UniProt Q13164); assay: Gal4-ERK5 driven luciferase induction – cell-based, HTS, primary screen (AID 1508626;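 active means luciferase signal above three times the same-plate solvent-only control wells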;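 further: luciferase driven by Gal4-ERK5 fusion binding five Gal4 sites before minimal TATA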); conditions: HeLa Gal4-ERK5 transactivation, 18 h, at 5 µM, stronger effect = higher value
[5] = blockers of polyQ-driven CASP3 activation – cell-based (AID 1583); conditions: polyglutamine-induced caspase-3 activation, cell assay; stronger effect = higher value;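 tested at 10 µM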
[6] = yeast 75Q aggregation reduction – 75Q-TubU reporter (AID 1593); conditions: Yeast 75Q polyglutamine aggregation reporter
[7] = restoration of touch response, mutant HTT neurons – whole organism, C. elegans mechanosensory neurons, N-terminal huntingtin (AID 1599); conditions: C. elegans polyQ-huntingtin mechanosensory neurons, stronger effect = higher value
[8] = blockers of cytochrome c efflux from mitochondria – biochemical, purified mitochondria (AID 1603); conditions: stronger effect = lower value;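 further: mouse liver mitochondria challenged with calcium chloride; signal normalized to the plate average as 100%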
[9] = polyglutamine aggregate formation blockers (AID 1604); conditions: polyglutamine-induced protein aggregation inhibition assay; stronger effect = higher value; tested at 2.5 µM
[10] = glutamate transport activators, MN-1 cells, MN-1 cell line (AID 1612); conditions: MN-1 motor neuron cells, stronger effect = higher value;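 further: tested at 1 µM final; 0% = mean of DMSO vehicle wells on each plate; positive means more glutamate uptake than control and negative means less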
[11] = GFP-Q80 aggregate reduction, neuronal-like cells, cell-based, NGF-treated PC12, GFPQ80 (AID 1614); conditions: PC12 NGF-treated GFP-polyQ80 inclusion reduction;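 further: lower means fewer inclusions and 0 means no inclusions at all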
[12] = 75Q-TubH aggregate inhibition, S. cerevisiae, yeast (AID 1616); conditions: S. cerevisiae 75Q-TubH polyglutamine aggregation suppression; stronger effect = higher value
[13] = P. berghei load reduction in hepatocytes – cell-based, HepG2, luciferase luminescence, HepG2 viability, primary screen (AID 624349; in the data active means parasite load remaining mostly below about 12%, no sharp cut-off; inactive means mostly above about 10%;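 further: 100% = mean of DMSO negative control wells on the same plate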); conditions: P. berghei liver stage in HepG2, luciferase luminescence, concentration not given here; parasite load remaining: stronger effect = lower value; viability: measured here: HepG2 viability without parasites
[14] = system: Aerobactin synthetase IucA (Klebsiella pneumoniae, hypervirulent); assay: biochemical IucA inhibition screen of LOPAC library by absorbance (AID 1346212); conditions: IucA enzyme assay, absorbance (OD) readout; stronger effect = lower value;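 tested at 8 µM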;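 further: 100% = no compound wells and 0% = no enzyme wells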
[15] = viability loss with induced miR-34 in A549 – imaging, A549 dox-inducible miR-34, nuclei and caspase counts, primary screen (AID 1347080;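 active means compounds whose cell count with miR-34 switched on is under 0.7 times the count with it off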); conditions: A549 miR-34 inducible, Hoechst nuclei count, 48 h
[16] = galactose survival enhancers in mitochondrial complex I cybrids – cell-based, galactose medium, ATP luminescence, primary screen (AID 1645843;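 active means z-score of at least 1.8 in each of two replicates, scored against plate mean and spread of sample wells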;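 further: positive z means more ATP and so rescue of galactose-driven cybrid death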); conditions: complex I mutant cybrid cells, 72 h, stronger effect = higher value
[17] = target: NAD(+) hydrolase SARM1 (Homo sapiens) (UniProt Q6SZW1); assay: blocking NAD cleavage by SARM1 SAM-TIR – cell lysate, NAD-Glo luminescence (AID 1508614;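 active means compound whose remaining NAD level is above about 45 nM, limit read from the data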); conditions: SAM-TIR HEK293T lysate NADase, at 1 µM, stronger effect = higher value
[18] = target: ATP-dependent translocase ABCB1 (Homo sapiens) (UniProt P08183); assay: P-glycoprotein substrate transport blockade – cell-based (AID 377; in the data active means fluorescence slope change above about 50%); conditions: MDR1-expressing cells, fluorescent substrate accumulation slope; stronger effect = higher value; concentration not given here
[19] = compounds altering viability of human ES cells (AID 493140); conditions: human embryonic stem cell survival screen; stronger effect = higher value;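 further: cells exposed to compounds for four days before counting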
[20] = MELAS cybrid and Rieske KO viability enhancers – cell-based, MELAS cybrids, Rieske KO mouse fibroblasts, CellTiter-Glo, primary screen (AID 1508586;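 active means mean z-score across replicates of 1.96 or higher in either the MELAS or the Rieske mutant cell line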;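 further: z relative to plate mean and SD of compound and empty wells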); conditions: low glucose
[21] = measured here: epithelial PC-3E GFP cell survival
[22] = measured here: mesenchymal TEM4-18 mCherry cell survival
[23] = measured here: relative caspase fold change +Dox/-Dox
[24] = measured here: total cells with miR-34 induction, stronger effect = lower value
[25] = measured here: total cells without miR-34 induction
[26] = MELAS cybrid survival, CellTiter-Glo 48 h, stronger effect = higher value
[27] = Rieske KO mouse fibroblast survival, CellTiter-Glo 72 h

Sequence of 6-phosphogluconate dehydrogenase, decarboxylating (Homo sapiens) (P52209 whole entry, looked up): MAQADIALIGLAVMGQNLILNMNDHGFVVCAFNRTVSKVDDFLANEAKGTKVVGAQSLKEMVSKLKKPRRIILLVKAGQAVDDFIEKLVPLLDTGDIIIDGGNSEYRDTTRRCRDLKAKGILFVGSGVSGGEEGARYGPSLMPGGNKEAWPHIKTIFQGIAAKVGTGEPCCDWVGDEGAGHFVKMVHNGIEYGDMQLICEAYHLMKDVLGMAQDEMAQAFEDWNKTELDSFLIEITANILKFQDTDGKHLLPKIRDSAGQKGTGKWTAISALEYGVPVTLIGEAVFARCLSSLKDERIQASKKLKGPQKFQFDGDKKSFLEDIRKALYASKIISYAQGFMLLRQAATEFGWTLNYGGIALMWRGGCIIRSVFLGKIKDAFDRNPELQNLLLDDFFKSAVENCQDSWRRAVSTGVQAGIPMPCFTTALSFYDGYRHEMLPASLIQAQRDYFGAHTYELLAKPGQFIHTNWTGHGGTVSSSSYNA
Sequence of Mitogen-activated protein kinase 7 (Homo sapiens) (Q13164 whole entry, looked up, the tested form may be a part): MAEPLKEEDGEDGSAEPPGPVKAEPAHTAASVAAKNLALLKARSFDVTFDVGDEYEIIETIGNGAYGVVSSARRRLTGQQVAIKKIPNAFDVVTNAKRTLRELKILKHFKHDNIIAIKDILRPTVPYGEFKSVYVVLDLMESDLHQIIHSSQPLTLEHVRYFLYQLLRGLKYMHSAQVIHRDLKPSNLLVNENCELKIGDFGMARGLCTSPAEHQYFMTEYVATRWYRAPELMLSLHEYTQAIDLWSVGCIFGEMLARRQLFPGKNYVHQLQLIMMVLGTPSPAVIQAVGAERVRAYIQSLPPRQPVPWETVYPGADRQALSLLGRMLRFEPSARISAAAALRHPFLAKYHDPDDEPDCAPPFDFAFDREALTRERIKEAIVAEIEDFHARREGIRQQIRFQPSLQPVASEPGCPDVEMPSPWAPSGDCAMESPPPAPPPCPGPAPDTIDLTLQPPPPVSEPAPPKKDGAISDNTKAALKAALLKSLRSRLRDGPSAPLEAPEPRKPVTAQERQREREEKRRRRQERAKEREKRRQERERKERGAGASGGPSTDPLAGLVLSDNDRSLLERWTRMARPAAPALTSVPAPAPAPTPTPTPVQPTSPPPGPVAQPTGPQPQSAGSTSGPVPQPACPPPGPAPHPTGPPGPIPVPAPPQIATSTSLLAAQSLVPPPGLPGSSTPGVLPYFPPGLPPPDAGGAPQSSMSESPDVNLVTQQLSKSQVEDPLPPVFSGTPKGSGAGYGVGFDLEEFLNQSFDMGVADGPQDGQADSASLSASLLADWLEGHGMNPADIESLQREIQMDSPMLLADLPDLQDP
Sequence of NAD(+) hydrolase SARM1 (Homo sapiens) (Q6SZW1 whole entry, looked up): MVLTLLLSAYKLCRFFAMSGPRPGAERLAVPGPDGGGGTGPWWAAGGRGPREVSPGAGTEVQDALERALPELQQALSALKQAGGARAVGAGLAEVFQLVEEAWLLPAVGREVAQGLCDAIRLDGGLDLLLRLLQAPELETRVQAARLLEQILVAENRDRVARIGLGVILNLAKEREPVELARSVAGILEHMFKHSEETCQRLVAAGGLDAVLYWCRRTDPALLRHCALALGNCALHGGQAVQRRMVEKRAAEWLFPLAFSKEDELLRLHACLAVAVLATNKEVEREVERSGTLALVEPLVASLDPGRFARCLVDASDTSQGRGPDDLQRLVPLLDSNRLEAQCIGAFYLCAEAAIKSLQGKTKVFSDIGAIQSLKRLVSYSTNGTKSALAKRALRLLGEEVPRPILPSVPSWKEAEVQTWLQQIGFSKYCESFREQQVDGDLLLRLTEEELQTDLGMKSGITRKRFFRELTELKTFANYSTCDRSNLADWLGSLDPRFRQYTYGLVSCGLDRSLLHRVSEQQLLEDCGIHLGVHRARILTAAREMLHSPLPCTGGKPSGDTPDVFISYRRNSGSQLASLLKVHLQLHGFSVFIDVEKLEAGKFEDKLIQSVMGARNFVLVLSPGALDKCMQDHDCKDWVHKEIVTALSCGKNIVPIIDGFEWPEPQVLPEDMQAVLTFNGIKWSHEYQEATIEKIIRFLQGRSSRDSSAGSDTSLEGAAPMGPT
Sequence of ATP-dependent translocase ABCB1 (Homo sapiens) (P08183 whole entry, looked up): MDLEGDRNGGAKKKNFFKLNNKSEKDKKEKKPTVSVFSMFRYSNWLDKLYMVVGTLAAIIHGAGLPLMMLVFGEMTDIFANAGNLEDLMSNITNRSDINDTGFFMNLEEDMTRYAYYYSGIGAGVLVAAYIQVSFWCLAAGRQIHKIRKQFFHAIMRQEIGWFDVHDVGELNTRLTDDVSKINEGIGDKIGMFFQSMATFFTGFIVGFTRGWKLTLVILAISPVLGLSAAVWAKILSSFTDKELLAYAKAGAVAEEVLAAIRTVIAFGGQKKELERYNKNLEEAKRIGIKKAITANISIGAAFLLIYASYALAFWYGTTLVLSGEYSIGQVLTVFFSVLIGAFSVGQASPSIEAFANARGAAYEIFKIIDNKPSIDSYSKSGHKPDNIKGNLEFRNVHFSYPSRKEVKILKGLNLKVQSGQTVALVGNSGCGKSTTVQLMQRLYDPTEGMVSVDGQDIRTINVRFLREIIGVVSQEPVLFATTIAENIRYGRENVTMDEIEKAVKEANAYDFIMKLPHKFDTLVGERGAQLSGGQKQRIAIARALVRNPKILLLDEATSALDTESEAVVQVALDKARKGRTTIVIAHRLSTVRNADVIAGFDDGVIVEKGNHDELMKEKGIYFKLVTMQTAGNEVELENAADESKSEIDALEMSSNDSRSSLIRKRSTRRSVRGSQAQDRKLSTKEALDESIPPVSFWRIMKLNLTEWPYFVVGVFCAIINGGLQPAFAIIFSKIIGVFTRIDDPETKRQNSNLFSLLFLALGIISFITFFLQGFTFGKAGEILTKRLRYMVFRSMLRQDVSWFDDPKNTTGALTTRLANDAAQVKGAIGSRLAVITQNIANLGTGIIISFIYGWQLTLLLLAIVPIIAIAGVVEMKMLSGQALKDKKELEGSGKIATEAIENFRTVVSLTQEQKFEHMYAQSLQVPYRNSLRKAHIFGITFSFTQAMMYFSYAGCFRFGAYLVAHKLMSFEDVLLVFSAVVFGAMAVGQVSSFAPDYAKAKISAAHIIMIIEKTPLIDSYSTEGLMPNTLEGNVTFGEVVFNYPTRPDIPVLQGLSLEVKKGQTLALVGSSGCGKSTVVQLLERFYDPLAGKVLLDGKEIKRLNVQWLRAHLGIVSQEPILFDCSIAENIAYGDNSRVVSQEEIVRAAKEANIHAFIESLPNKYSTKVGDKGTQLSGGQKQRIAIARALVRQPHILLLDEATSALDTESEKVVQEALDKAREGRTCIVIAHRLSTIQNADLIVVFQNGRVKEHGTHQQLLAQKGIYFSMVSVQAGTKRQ

COC1=C[C@@H]2[C@@H]3Cc4ccc(OC)c(O)c4[C@]2(CCN3C)CC1=O
inhibition [1]: 2.36% (inactive)
red/green cell ratio (normalised) [2]: 0.75 (inactive)
normalised cell number [2, 21]: 1.39
normalised cell number [2, 22]: 1.03
activity remaining [3]: 94.1% (inactive)
luciferase signal [4]: 72 AU (inactive)

CC(=O)CC1CCCCN1 (stereo not given)
inhibition [1]: 16.3% (inactive)
red/green cell ratio (normalised) ([2]; counts scaled to control wells, 1 = unselective): 1.09 (inactive)
normalised cell number [2, 21]: 0.99
normalised cell number [2, 22]: 1.09
activity remaining [3]: 107% (inactive)
luciferase signal [4]: 48 AU (inactive)

NCCc1c[nH]c2ccccc12
inhibition [5]: 21.6%
score [6]: 1.14
rescue above control [7]: -4.06
cytochrome c release ratio [8]: 0.68
inhibition of aggregation [9]: 21.6%
glutamate uptake change [10]: 6.97%
inclusion score [11]: 2
aggregation suppression score [12]: 1.32
parasite load remaining [13]: 148% (inactive)
viability [13]: 88.3%
inhibition [1]: -12.7% (inactive)
red/green cell ratio (normalised) [2]: 1.06 (inactive)
normalised cell number [2, 21]: 0.86
normalised cell number [2, 22]: 0.92
activity remaining [3]: 113% (inactive)
remaining activity [14]: 89.5% (inactive)
fold change ([15]; stronger effect = lower value): 1.02 (inactive)
fold change [15, 23]: 1.42
cell count [15, 24]: 9290
cell count [15, 25]: 9110
luciferase signal [4]: 44 AU (inactive)
z-score [16]: 0.19 (inactive)

ClC1C(Cl)C(Cl)C(Cl)C(Cl)C1Cl (stereo not given)
inhibition [5]: 25.7%
score [6]: 0.3
rescue above control [7]: -3.21
cytochrome c release ratio [8]: 1.15
inhibition of aggregation [9]: 69.4%
glutamate uptake change [10]: 1.02%
aggregation suppression score [12]: -0.101
parasite load remaining [13]: 60.1% (inactive)
viability [13]: 93.4%
inhibition [1]: 7.58% (inactive)
red/green cell ratio (normalised) [2]: 1.19 (inactive)
normalised cell number [2, 21]: 1.23
normalised cell number [2, 22]: 1.47
activity remaining [3]: 113% (inactive)
fold change ([15]; stronger effect = lower value): 0.871 (inactive)
fold change [15, 23]: 1.71
cell count [15, 24]: 10400
cell count [15, 25]: 11900
remaining NAD [17]: 10 nM (inactive)
luciferase signal [4]: 192 AU (inactive)

CC1=NCCc2c1[nH]c1cc(O)ccc21
fluorescence slope change [18]: 159% (active)
inhibition [5]: -45.7%
score [6]: 0.81
rescue above control [7]: 0.94
cytochrome c release ratio [8]: 0.72
inhibition of aggregation [9]: 14.3%
glutamate uptake change [10]: 13.4%
inclusion score [11]: 2
aggregation suppression score [12]: 1.24
survival [19]: 17.3 (inactive)
parasite load remaining [13]: 47.1% (inactive) and 63.7% (inactive) and 58.9% (inactive)
viability [13]: 102% and 67.4% and 76.2%
inhibition [1]: -14.9% (inactive)
red/green cell ratio (normalised) [2]: 0.98 (inactive)
normalised cell number [2, 21]: 1.01
normalised cell number [2, 22]: 0.99
activity remaining [3]: 98.9% (inactive)
fold change ([15]; stronger effect = lower value, cell number ratio, induced over uninduced): 0.845 (inactive)
fold change [15, 23]: 1.99
cell count [15, 24]: 8870
cell count [15, 25]: 10500
luciferase signal [4]: 64 AU (inactive)

S=C=NCc1ccccc1
parasite load remaining [13]: 45.7% (inactive)
viability [13]: 72.2%
inhibition [1]: -1.63% (inactive)
red/green cell ratio (normalised) [2]: 0.83 (inactive)
normalised cell number [2, 21]: 1.15
normalised cell number [2, 22]: 0.95
activity remaining [3]: 83.8% (inactive)
remaining NAD [17]: 10 nM (inactive)
luciferase signal [4]: 168 AU (active)

COc1cc([C@@H]2c3cc4c(cc3[C@@H](O)C3COC(=O)C32)OCO4)cc(OC)c1O (stereo not given in full)
inhibition [1]: 4.81% (inactive)
red/green cell ratio (normalised) [2]: 1.06 (inactive)
normalised cell number [2, 21]: 0.29
normalised cell number [2, 22]: 0.31
activity remaining [3]: 118% (inactive)

CCCCCCCCCCCCCCCC[n+]1ccccc1
inhibition [5]: 55.6%
score [6]: -0.08
rescue above control [7]: 0
cytochrome c release ratio [8]: 3.74
inhibition of aggregation [9]: 52.2%
glutamate uptake change [10]: -18.1%
aggregation suppression score [12]: -0.00459
parasite load remaining [13]: -0.13% (inactive) and -0.08% (inactive)
viability [13]: 14.3% and 4.9%
inhibition [1]: 10.7% (inactive)
red/green cell ratio (normalised) [2]: 0.76 (inactive)
normalised cell number [2, 21]: 0.52
normalised cell number [2, 22]: 0.4
activity remaining [3]: 111% (inactive)
fold change ([15]; stronger effect = lower value): 0.867 (inactive) and 0.767 (inactive)
fold change [15, 23]: 1.06 and 4.42
cell count [15, 24]: 1850 and 1610
cell count [15, 25]: 2130 and 2090
z-score [20, 26]: -0.367 (inactive)
z-score [20, 27]: -0.303
remaining NAD [17]: 10 nM (inactive)
luciferase signal [4]: 96 AU (inactive)

[N-]=[N+]=CC(=O)OCC(N)C(=O)O (stereo not given)
inhibition [5]: 30.9%
score [6]: 1.27
rescue above control [7]: 6.35
cytochrome c release ratio [8]: 1.1
inhibition of aggregation [9]: -39.4%
glutamate uptake change [10]: -10.2%
inclusion score [11]: 1
aggregation suppression score [12]: 0.586
parasite load remaining [13]: 3.63% (inactive)
viability [13]: 82.2%
inhibition [1]: 12.8% (inactive)
red/green cell ratio (normalised) [2]: 1.35 (inactive)
normalised cell number [2, 21]: 0.86
normalised cell number [2, 22]: 1.16
activity remaining [3]: 105% (inactive)
fold change ([15]; stronger effect = lower value): 0.832 (inactive)
fold change [15, 23]: 1.38
cell count [15, 24]: 601
cell count [15, 25]: 722

CC[N+]1(C)CCCC(OC(=O)C(O)(c2ccccc2)c2ccccc2)C1 (stereo not given)
fluorescence slope change [18]: 17.6% (inactive)
inhibition [5]: -29.9%
score [6]: 1.45
rescue above control [7]: -4.25
cytochrome c release ratio [8]: 1.2
inhibition of aggregation [9]: 91.6%
glutamate uptake change [10]: -17.4%
inclusion score [11]: 2
aggregation suppression score [12]: 1.25
survival [19]: 2.83 (inactive)
parasite load remaining [13]: 98.8% (inactive) and 137% (inactive)
viability [13]: 99.5% and 99.4%
inhibition [1]: -2.23% (inactive)
red/green cell ratio (normalised) [2]: 0.98 (inactive)
normalised cell number [2, 21]: 1.12
normalised cell number [2, 22]: 1.1
activity remaining [3]: 116% (inactive)
fold change ([15]; stronger effect = lower value): 0.964 (inactive)
fold change [15, 23]: 1.14
cell count [15, 24]: 8700
cell count [15, 25]: 9020
z-score [20, 26]: -0.637 (inactive)
z-score [20, 27]: -0.323
luciferase signal [4]: 84 AU (inactive)

CC1=C(O)C(=O)C=C2C1=CC=C1[C@@]2(C)CC[C@@]2(C)[C@@H]3C[C@](C)(C(=O)O)CC[C@]3(C)CC[C@]12C
inhibition [1]: -29.5% (inactive)
red/green cell ratio (normalised) [2]: 0.62 (inactive)
normalised cell number [2, 21]: 0.09
normalised cell number [2, 22]: 0.05
activity remaining [3]: 122% (inactive)
fold change ([15]; stronger effect = lower value): 0.911 (inactive)
fold change [15, 23]: 1.02
cell count [15, 24]: 948
cell count [15, 25]: 1040
luciferase signal [4]: 360 AU (inactive)
